Measurements reported in PubChem BioAssay (EPA / NIEHS).
Where “and” joins values, the source holds several entries; their conditions need not be identical. Equal values may be shown once. Results filed as inconclusive are left out. Some compounds were tested as several samples or in several runs, with calls that do not always agree. Calls of active or inactive are those of the source. Rule for the calls, unless noted: active = hit-call score of the fitted dose curve at least 0.9, where 1 is the maximum; inconclusive = response in the unintended direction; inactive = score below 0.9.

What was measured:
[1] = BSK_3C_VCAM1: BioMAP Diversity Plus: 3C Assay for Vascular cell adhesion molecule 1 (VCAM1) Biomarker Activity (AID 2282999; active = hit-call score of the fitted dose curve at least 0.9, where 1 is the maximum; inactive = score below 0.9); settings: BioMAP 3C HUVEC, VCAM1 ELISA, cytokine-stimulated; actives raise or lower the signal
In short: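 HUVEC primary cells, 24 h compound exposure; VCAM-1 by ELISA; gain/loss of signal fitted bidirectionally vs DMSO baseline.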

[2] = BSK_4H_Eotaxin3: BioMAP Diversity Plus: 4H Assay for Eotaxin 3 Biomarker Activity (AID 2283000; active = hit-call score of the fitted dose curve at least 0.9, where 1 is the maximum; inactive = score below 0.9); settings: primary human endothelial cells (HUVEC); actives raise or lower the signal
In short: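 Chemicals were added to human umbilical vein endothelium cultures, and Eotaxin-3 was quantified by ELISA at 24 h. Values were derived by bidirectional fitting with DMSO serving as negative control and activity baseline.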

[3] = molecular target: human Peroxisome Proliferator-activated Receptor alpha (PPARa), PPARA (gene 5465) (UniProt Q07869); assay: ATG_PPARa_TRANS: Attagene TRANS-FACTORIAL HepG2 Assay for human Peroxisome Proliferator-activated Receptor alpha (PPARa) (AID 2283001)
In short: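 Transient HepG2 transfection, GAL4-UAS reporters, NR-Gal4 chimeras; 24 h compound exposure. Readout: reporter transcripts by RT-PCR, 6-FAM primer extension, HpaI digest, capillary electrophoresis. Positive direction vs DMSO baseline.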

[4] = molecular target: human Peroxisome Proliferator-activated Receptor delta (PPARd), PPARD (gene 5467) (UniProt Q03181); assay: ATG_PPARd_TRANS: Attagene TRANS-FACTORIAL HepG2 Assay for human Peroxisome Proliferator-activated Receptor delta (PPARd) (AID 2283002)
In short: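 Fluorescence from capillary electrophoresis of labelled RT-PCR reporter fragments gives the signal; DMSO sets baseline. Cells: HepG2 transiently carrying GAL4-UAS reporter units plus chimeric nuclear receptor-Gal4 proteins, exposed to chemicals for 24 h.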

[5] = read-out: Intercellular Adhesion Molecule 1 (ICAM1), ICAM1 (gene 3383); assay: BSK_3C_ICAM1: BioMAP Diversity Plus: 3C Assay for Intercellular Adhesion Molecule 1 (ICAM1) Biomarker Activity (AID 2283003; active = hit-call score of the fitted dose curve at least 0.9, where 1 is the maximum; inactive = score below 0.9); settings: primary human endothelial cells (HUVEC); actives raise or lower the signal
In short: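 Using DMSO as baseline, bidirectional curve fitting was applied to ICAM-1 ELISA signals from HUVEC in the 3C system, measured 24 h after compound addition.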

[6] = BSK_3C_Proliferation: Cell Proliferation Assessment in the BioMAP Diversity Plus: 3C Assay (AID 2283006; active = hit-call score of the fitted dose curve at least 0.9, where 1 is the maximum; inactive = score below 0.9;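 for AC50: potency may reflect either rise or fall in cell number versus DMSO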); settings: primary human endothelial cells (HUVEC)
In short: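 Measured here: sulforhodamine B (0.1%) staining of TCA-fixed sub-confluent umbilical vein endothelial cultures 48 h post-dosing, absorbance 560 nm. DMSO served as negative control and baseline; both signal gain and loss were modelled.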

[7] = molecular target: Nuclear receptor subfamily 1 group I member 2 (Homo sapiens) (UniProt O75469); assay: ATG_PXR_TRANS: Attagene TRANS-FACTORIAL HepG2 Assay for human Pregnane X Receptor (PXR) (AID 2283008)
In short: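 HepG2 transfected (FuGene 6) with GAL4-UAS reporter units + PXR-Gal4 chimera; dosed 24 h. Total RNA → oligo(dT) RT → PCR → 6-FAM primer extension → HpaI cut → CE. Gain-of-signal vs DMSO.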

[8] = molecular target: Retinoic acid receptor RXR-alpha (Homo sapiens) (UniProt P19793); assay: ATG_RXRa_TRANS: Attagene TRANS-FACTORIAL HepG2 Assay for human Retinoid X Receptor alpha (RXRa) (AID 2283012)
In short: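 Chimeric NR-GAL4 trans-activation in HepG2, 24 h treatment; reporter transcripts quantified by fluorescence on capillary electrophoresis, analysed for upward change from DMSO.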

[9] = read-out: E-selectin (Homo sapiens) (UniProt P16581); assay: BSK_3C_Eselectin: BioMAP Diversity Plus: 3C Assay for Eselectin Biomarker Activity (AID 2283015; active = hit-call score of the fitted dose curve at least 0.9, where 1 is the maximum; inactive = score below 0.9); settings: primary human endothelial cells (HUVEC); actives raise or lower the signal
In short: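 ELISA read-out of E-selectin on endothelial monolayers after 24 h chemical treatment. Human umbilical vein primary cells served as the system, with DMSO defining baseline activity for bidirectional fitting.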

[10] = read-out: Interleukin-1 alpha (IL1a), IL1A (gene 3552); assay: BSK_BE3C_IL1a: BioMAP Diversity Plus: BE3C Assay for Interleukin-1 alpha (IL1a) Biomarker Activity (AID 2283016; active = hit-call score of the fitted dose curve at least 0.9, where 1 is the maximum; inactive = score below 0.9); settings: primary human bronchial epithelial cells; actives raise or lower the signal
In short: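 Measured in human lung primary bronchial epithelial cells: IL-1a by ELISA at 24 h after dosing, with bidirectional fitting against DMSO.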

[11] = read-out: Monocyte Chemoattractant Protein-1 (MCP1), CCL2 (gene 6347); assay: BSK_4H_MCP1: BioMAP Diversity Plus: 4H Assay for Monocyte Chemoattractant Protein-1 (MCP1) Biomarker Activity (AID 2283018; active = hit-call score of the fitted dose curve at least 0.9, where 1 is the maximum; inactive = score below 0.9); settings: primary human endothelial cells (HUVEC); actives raise or lower the signal
In short: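 Primary human umbilical vein endothelium is exposed to chemical for 24 h before MCP-1 is assayed by ELISA. Concentration-response fitted bidirectionally relative to DMSO.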

[12] = molecular target: human Retinoic Acid Receptor gamma (RARg), RARG (gene 5916) (UniProt P13631); assay: ATG_RARg_TRANS: Attagene TRANS-FACTORIAL HepG2 Assay for human Retinoic Acid Receptor gamma (RARg) (AID 2283009)
In short: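 Gain-of-signal relative to DMSO is reported from fluorescent capillary electrophoresis of RT-PCR reporter products. These came from HepG2 cells expressing transfected RARg-GAL4 chimeras with UAS reporters, harvested 24 h after dosing.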

[13] = molecular target: human RAR-related Orphan Receptor beta (RORb), RORB (gene 6096) (UniProt Q92753); assay: ATG_RORb_TRANS: Attagene TRANS-FACTORIAL HepG2 Assay for human RAR-related Orphan Receptor beta (RORb) (AID 2283010);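 for AC50: potency for increased reporter mRNA meaning activation of RORb-Gal4 chimera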
In short: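 Multiplexed transcription-factor reporter assay: HepG2 cells transiently carrying NR-Gal4/GAL4-UAS constructs, 24 h treatment, mRNA quantified by RT-PCR plus capillary electrophoresis fluorescence; activity scored as induction over DMSO.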

[14] = molecular target: human RAR-related Orphan Receptor gamma (RORg), RORC (gene 6097) (UniProt P51449); assay: ATG_RORg_TRANS: Attagene TRANS-FACTORIAL HepG2 Assay for human RAR-related Orphan Receptor gamma (RORg) (AID 2283011);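 for AC50: potency for induction of reporter transcripts above DMSO so activators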
In short: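 First, HepG2 liver cells were transfected with GAL4-UAS-driven reporter constructs and the RORg-Gal4 fusion. Next, they were treated with chemical for 24 h. Finally, reporter mRNA was quantified by RT-PCR and capillary electrophoresis, with upward activity fitted against DMSO.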

[15] = molecular target: human Retinoid X Receptor beta (RXRb), RXRB (gene 6257) (UniProt P28702); assay: ATG_RXRb_TRANS: Attagene TRANS-FACTORIAL HepG2 Assay for human Retinoid X Receptor beta (RXRb) (AID 2283013)
In short: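 After a 24 h incubation with test chemical, transfected HepG2 cells carrying NR-Gal4 fusions and GAL4-UAS reporter transcription units yield RNA whose reporter cDNA is FAM-labelled, HpaI-cut and sized by capillary electrophoresis; increases over DMSO are scored.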

[16] = molecular target: human Thyroid Receptor alpha (THRa1), THRA (gene 7067) (UniProt P10827); assay: ATG_THRa1_TRANS: Attagene TRANS-FACTORIAL HepG2 Assay for human Thyroid Receptor alpha (THRa1) (AID 2283014)
In short: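 Reporter transcript induction, read by capillary electrophoresis of 6-FAM-labelled RT-PCR products, reflects activity of a transfected THRa1-Gal4 fusion in HepG2 liver cells. Cells were dosed for 24 h; activity was fitted in the positive direction against DMSO.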

[17] = molecular target: human Retinoic Acid Receptor beta (RARb), RARB (gene 5915) (UniProt P10826); assay: ATG_RARb_TRANS: Attagene TRANS-FACTORIAL HepG2 Assay for human Retinoic Acid Receptor beta (AID 2283004)
In short: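 Transient transfection of HepG2 with multiple reporter units → chemical dosing, 24 h → total RNA isolation → RT with oligo(dT) → reporter-specific PCR, 6-FAM primer extension, HpaI digest → capillary electrophoresis. Positive direction vs DMSO control.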

[18] = molecular target: Retinoic acid receptor alpha (Homo sapiens) (UniProt P10276); assay: ATG_RARa_TRANS: Attagene TRANS-FACTORIAL HepG2 Assay for human Retinoic Acid Receptor alpha (RARa) (AID 2283005)
In short: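 HepG2 transiently transfected with multiplex GAL4-UAS reporter units including a human RARa–GAL4 chimera; 24 h compound exposure. Reporter mRNA quantified by RT-PCR, 6-FAM labeling and capillary electrophoresis; gain of signal versus DMSO.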

[19] = molecular target: Peroxisome proliferator-activated receptor gamma (Homo sapiens) (UniProt P37231); assay: ATG_PPARg_TRANS: Attagene TRANS-FACTORIAL HepG2 Assay for human Peroxisome Proliferator-activated Receptor-gamma (PPARg) (AID 2283007)
In short: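 After 24 h of chemical exposure, transfected HepG2 cells carrying PPARγ-Gal4 chimera reporter constructs are lysed for RNA. Reporter transcripts are measured by RT-PCR and capillary electrophoresis with fluorescent labelling, and gain of signal is fitted versus DMSO.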

[20] = read-out: Monocyte Chemoattractant Protein-1 (MCP1), CCL2 (gene 6347); assay: BSK_3C_MCP1: BioMAP Diversity Plus: 3C Assay for Monocyte Chemoattractant Protein-1 (MCP1) Biomarker Activity (AID 2283017; active = hit-call score of the fitted dose curve at least 0.9, where 1 is the maximum; inactive = score below 0.9); settings: primary human endothelial cells (HUVEC); actives raise or lower the signal
In short: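 ELISA read-out of MCP-1 from human umbilical vein endothelial cell cultures harvested 24 h post-dosing. Gain or loss of signal was fitted relative to DMSO.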

Measured: AC50

human Retinoic Acid Receptor beta (RARb), RARB (gene 5915), sequence (P10826 whole entry, looked up): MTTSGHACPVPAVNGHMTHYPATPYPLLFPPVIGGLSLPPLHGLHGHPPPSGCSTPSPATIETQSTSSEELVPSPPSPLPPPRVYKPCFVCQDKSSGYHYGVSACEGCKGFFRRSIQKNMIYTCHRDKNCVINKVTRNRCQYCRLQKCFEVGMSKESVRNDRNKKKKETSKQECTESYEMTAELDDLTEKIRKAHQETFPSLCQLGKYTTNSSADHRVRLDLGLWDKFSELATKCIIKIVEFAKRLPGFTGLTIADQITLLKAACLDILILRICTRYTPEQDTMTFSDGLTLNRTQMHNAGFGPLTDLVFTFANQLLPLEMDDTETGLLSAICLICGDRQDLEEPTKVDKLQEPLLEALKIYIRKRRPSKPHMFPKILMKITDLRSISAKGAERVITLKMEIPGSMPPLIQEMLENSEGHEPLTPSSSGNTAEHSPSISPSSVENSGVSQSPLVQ
human Peroxisome Proliferator-activated Receptor alpha (PPARa), PPARA (gene 5465), sequence (Q07869 whole entry, looked up, the tested form may be a part): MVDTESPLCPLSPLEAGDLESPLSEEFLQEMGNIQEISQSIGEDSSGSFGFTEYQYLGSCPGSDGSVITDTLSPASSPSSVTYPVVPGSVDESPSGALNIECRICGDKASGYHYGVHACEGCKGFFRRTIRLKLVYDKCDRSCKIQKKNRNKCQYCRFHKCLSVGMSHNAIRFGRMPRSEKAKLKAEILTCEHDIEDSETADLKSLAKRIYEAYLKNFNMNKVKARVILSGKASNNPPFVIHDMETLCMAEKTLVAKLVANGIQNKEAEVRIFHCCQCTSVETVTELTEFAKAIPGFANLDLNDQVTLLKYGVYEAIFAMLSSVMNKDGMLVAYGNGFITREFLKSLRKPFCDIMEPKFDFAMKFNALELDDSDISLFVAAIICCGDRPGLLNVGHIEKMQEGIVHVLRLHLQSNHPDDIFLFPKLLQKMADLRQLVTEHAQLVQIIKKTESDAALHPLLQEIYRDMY
Retinoic acid receptor RXR-alpha (Homo sapiens), sequence (P19793 whole entry, looked up, the tested form may be a part): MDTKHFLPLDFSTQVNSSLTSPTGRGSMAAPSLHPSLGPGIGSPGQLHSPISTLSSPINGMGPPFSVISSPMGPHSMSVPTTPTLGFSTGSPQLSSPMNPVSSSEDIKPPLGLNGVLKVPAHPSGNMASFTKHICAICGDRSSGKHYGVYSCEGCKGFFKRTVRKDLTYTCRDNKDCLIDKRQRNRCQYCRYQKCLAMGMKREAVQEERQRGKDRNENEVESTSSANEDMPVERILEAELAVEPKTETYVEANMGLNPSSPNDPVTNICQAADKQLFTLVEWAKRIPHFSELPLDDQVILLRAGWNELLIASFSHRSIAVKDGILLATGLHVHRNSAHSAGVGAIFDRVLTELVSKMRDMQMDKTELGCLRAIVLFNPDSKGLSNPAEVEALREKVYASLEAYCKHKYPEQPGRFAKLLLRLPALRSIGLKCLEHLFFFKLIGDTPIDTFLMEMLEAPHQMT
human Thyroid Receptor alpha (THRa1), THRA (gene 7067), sequence (P10827 whole entry, looked up, the tested form may be a part): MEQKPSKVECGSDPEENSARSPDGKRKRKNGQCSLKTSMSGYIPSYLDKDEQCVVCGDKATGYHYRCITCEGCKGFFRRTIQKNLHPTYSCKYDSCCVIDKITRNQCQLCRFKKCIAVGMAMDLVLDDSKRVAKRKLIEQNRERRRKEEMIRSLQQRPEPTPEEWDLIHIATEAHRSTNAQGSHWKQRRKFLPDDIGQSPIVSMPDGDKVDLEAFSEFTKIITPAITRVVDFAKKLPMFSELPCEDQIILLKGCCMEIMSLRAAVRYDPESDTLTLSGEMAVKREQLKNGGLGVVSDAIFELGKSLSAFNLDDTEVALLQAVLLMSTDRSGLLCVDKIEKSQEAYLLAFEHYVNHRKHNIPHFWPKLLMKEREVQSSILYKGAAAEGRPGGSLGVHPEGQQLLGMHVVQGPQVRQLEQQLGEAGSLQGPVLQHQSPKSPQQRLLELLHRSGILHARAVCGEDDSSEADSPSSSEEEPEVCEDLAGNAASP
Nuclear receptor subfamily 1 group I member 2 (Homo sapiens), sequence (O75469 whole entry, looked up, the tested form may be a part): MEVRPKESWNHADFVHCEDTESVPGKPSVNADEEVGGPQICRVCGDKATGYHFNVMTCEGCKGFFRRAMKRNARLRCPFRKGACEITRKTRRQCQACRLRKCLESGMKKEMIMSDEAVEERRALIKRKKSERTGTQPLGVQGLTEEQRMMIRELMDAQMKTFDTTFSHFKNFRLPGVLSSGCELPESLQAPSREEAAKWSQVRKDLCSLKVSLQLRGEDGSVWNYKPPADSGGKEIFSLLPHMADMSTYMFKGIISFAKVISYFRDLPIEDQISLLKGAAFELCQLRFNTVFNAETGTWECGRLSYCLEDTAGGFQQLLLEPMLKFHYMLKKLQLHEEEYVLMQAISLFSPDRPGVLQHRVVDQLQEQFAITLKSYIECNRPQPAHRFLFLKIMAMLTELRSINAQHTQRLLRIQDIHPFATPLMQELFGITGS
human Retinoic Acid Receptor gamma (RARg), RARG (gene 5916), sequence (P13631 whole entry, looked up, the tested form may be a part): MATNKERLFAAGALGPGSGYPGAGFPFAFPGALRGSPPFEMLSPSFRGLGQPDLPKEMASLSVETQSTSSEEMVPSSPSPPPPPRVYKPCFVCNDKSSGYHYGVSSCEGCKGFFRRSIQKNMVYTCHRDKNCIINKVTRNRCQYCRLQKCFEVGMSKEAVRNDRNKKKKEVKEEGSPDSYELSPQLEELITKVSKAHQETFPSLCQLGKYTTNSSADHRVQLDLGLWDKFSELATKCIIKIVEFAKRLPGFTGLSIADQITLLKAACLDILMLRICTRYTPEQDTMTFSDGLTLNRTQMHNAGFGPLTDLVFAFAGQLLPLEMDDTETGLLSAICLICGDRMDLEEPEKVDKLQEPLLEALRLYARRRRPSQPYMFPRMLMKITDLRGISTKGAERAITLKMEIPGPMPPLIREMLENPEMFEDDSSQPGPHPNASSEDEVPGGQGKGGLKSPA
E-selectin (Homo sapiens), sequence (P16581 whole entry, looked up): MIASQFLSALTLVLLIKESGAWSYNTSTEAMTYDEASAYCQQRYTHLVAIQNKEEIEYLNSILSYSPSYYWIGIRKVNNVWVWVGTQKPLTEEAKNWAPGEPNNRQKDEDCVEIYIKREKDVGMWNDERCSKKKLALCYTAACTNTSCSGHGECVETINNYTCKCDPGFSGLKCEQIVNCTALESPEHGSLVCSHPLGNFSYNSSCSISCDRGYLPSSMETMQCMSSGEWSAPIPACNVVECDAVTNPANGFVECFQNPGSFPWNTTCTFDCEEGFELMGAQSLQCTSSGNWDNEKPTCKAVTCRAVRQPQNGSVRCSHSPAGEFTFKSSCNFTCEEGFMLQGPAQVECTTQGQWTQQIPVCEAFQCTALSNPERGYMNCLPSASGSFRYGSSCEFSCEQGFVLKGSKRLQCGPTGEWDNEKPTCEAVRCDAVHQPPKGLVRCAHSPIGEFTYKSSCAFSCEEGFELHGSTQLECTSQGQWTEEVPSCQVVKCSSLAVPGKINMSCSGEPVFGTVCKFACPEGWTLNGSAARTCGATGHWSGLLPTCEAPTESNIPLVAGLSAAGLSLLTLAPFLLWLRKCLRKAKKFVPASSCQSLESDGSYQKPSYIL
human RAR-related Orphan Receptor beta (RORb), RORB (gene 6096), sequence (Q92753 whole entry, looked up, the tested form may be a part): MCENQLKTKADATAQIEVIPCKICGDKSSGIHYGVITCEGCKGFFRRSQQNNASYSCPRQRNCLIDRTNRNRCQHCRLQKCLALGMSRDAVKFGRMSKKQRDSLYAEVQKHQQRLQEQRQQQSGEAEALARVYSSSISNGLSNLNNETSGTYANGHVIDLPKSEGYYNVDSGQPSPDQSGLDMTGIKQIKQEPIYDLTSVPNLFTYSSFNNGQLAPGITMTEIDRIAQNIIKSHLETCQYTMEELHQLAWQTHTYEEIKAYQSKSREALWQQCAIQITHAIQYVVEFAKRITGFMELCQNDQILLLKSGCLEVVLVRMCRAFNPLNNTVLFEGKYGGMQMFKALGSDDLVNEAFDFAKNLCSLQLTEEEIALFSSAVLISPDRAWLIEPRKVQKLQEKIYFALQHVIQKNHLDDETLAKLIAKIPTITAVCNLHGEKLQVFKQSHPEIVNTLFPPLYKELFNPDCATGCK
human Retinoid X Receptor beta (RXRb), RXRB (gene 6257), sequence (P28702 whole entry, looked up, the tested form may be a part): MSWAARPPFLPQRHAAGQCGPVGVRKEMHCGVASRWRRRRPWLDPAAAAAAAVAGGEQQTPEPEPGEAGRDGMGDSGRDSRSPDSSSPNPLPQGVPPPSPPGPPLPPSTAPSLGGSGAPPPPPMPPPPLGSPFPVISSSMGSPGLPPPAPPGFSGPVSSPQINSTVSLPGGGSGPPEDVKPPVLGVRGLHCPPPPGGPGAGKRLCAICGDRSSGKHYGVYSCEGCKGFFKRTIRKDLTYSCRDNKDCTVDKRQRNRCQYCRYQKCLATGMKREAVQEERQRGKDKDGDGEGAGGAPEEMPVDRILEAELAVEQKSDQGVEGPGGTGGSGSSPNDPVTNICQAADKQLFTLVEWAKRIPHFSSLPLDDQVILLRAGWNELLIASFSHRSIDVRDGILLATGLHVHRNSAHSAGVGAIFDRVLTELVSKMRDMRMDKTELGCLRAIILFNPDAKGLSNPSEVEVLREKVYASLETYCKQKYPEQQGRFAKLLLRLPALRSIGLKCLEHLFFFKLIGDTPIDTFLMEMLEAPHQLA
human Peroxisome Proliferator-activated Receptor delta (PPARd), PPARD (gene 5467), sequence (Q03181 whole entry, looked up, the tested form may be a part): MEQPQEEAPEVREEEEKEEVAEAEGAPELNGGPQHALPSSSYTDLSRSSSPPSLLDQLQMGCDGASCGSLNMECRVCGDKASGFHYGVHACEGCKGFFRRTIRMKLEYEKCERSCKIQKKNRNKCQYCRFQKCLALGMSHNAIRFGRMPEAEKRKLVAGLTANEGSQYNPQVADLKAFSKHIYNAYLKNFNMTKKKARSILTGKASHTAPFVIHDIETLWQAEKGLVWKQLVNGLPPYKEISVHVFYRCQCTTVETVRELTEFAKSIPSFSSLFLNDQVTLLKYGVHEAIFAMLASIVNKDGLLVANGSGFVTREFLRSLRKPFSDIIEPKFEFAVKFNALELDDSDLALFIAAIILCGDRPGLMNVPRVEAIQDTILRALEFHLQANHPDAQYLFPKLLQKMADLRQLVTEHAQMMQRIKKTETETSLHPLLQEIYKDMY

CC(=O)[C@H]1CC[C@H]2[C@@H]3CCC4=CC(=O)CC[C@]4(C)[C@H]3CC[C@]12C
active: [2] 25.9 µM | [4] 136 µM | [6] 3.36 µM | [7] 2.54 µM [middle of 4 runs] | [9] 10.1 µM | [11] 12.7 µM
inactive: [1] | [3] | [4] | [5] | [8] | [10]

N#CSCSc1nc2ccccc2s1
inactive: [3] | [4] | [7] | [12] | [13] | [14] | [8] | [15] | [16]
active: [1] 6.63 µM and 10.3 µM | [2] 2.64 µM and 9.47 µM | [5] 6.48 µM and 15.4 µM | [6] 824 nM and 2.52 µM | [13] 12.3 µM | [14] 11.9 µM | [15] 13.3 µM | [9] 7.25 µM and 9.01 µM | [10] 6.07 µM and 10.3 µM | [11] 4.06 µM and 12.2 µM

CC(C)(C)[C@@H](O)[C@@H](Cc1ccc(Cl)cc1)n1cncn1
not listed: [8] | [13] | [20]
inactive: all other assays above

COc1c(Cl)ccc(Cl)c1C(=O)O
not listed: [13] | [14] | [15] | [19]
inactive: all other assays above

CCC(C)OC(=O)N1CCCCC1CCO (stereo unspecified)
active: [7] 9.99 µM | [10] 981 nM
inactive: [1] | [2] | [3] | [4] | [5] | [17] | [6] | [7] | [14] | [8] | [15] | [16] | [9] | [10] | [11]

C=CCOC(Cn1ccnc1)c1ccc(Cl)cc1Cl (stereo unspecified)
active: [6] 21.5 µM | [11] 27.7 µM
inactive: [1] | [2] | [3] | [4] | [5] | [7] | [14] | [15] | [9] | [10]

CCN(CC)C(=O)c1cccc(C)c1
not listed: [13] | [19] | [20]
inactive: all other assays above

CCCCOCCOCCOCc1cc2c(cc1CCC)OCO2
active: [6] 24 µM | [7] 13.3 µM
not listed: [13] | [16] | [19]
inactive: all other assays above

C#C[C@]1(O)CC[C@H]2[C@@H]3CCC4=CC(=O)CC[C@@H]4[C@H]3CC[C@@]21CC
active: [6] 16 µM | [7] 9.53 µM
inactive: [1] | [2] | [3] | [4] | [5] | [7] | [8] | [15] | [16] | [9] | [10] | [11]

c1ccc2[nH]c(-c3cscn3)nc2c1
not listed: [12] | [13] | [16] | [19]
inactive: all other assays above

CCOC(=O)NCCOc1ccc(Oc2ccccc2)cc1
active: [6] 20 µM | [9] 21.3 µM | [11] 18.7 µM
not listed: [13] | [14] | [19] | [20]
inactive: all other assays above

C#CCOC(=O)[C@@H](C)Oc1ccc(Oc2ncc(Cl)cc2F)cc1
not listed: [7] | [15] | [16] | [17] | [18] | [19]
inactive: all other assays above

O=C(O)C1(C(=O)Nc2ccc(Cl)cc2Cl)CC1
active: [6] 32 µM | [19] 35.1 µM
not listed: [13] | [15] | [16] | [17] | [18] | [20]
inactive: all other assays above
